Experimental data published in PubChem BioAssay (NCATS).
Inconclusive results are not listed. Calls of active or inactive are those of the source. Calls follow the shape of the full dose curve.

Assay: Primary qHTS to identify inhibitors of SARS-CoV-2 cell entry (AID 1645846); also: nearly all actives have a fitted effect of over 45% in size
Conditions: SARS-CoV-2 pseudovirus cell entry assay, luminescence; activity change, negative = inhibition: at 57.1 µM (top of the series) unless noted
Summary of the method: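 HEK293 cells stably expressing human ACE2, pre-treated 1 h with compound, then infected with MLV particles pseudotyped with Wuhan-Hu-1 spike (C-terminal 19-aa truncation). Luciferase luminescence after 48 h at 37 °C, normalised to spike PP and bald PP.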
Potency is read from the fitted curve at half-maximal effect.

Structure (SMILES)	Potency	activity change, negative = inhibition [%]
COc1ccc(-c2cc(C(O)C3CCCCN3)c3ccccc3n2)cc1 (stereo unspecified)	12.6 µM (active)	
Nc1ccc(/C=C/C(=O)NCc2cc3cc(-c4ccc(C(=O)N5CCC(F)(F)CC5)cc4)cc(-c4ccc(F)cc4)c3o2)cn1		-96.3
Cc1nc([C@](C)(O)CO)sc1-c1cnc(N)c(O[C@H](C)c2cc(F)ccc2-n2nccn2)c1	22.4 µM (active)	
C=CC(=O)Nc1cccc(C)c1Nc1ncc2cc(-c3c(Cl)c(OC)cc(OC)c3Cl)ccc2n1		-95
COc1cc(C(=O)NC2CCN(C)CC2)c(F)cc1Nc1ncc2c(n1)N(C1CCCC1)CC(F)(F)C(=O)N2C		-99.3
O=C(CCCCCCNC(=O)c1cnc(N(c2ccccc2)c2ccccc2Cl)nc1)NO		2.82
